Measurements from PubChem BioAssay (NCI).
Compounds without any hit were thinned out: in the full panel of roughly 79,000, 15% have a hit. No stated cut-off is given here; in the data, active means growth inhibition above about 70%; inactive means the rest.

What was measured:
[1] = NCI Yeast Anticancer Drug Screen. Data for the rad50 strain (AID 155);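 further: 0% = growth of vehicle-only cultures of the same strain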; conditions: S. cerevisiae rad50 strain growth inhibition, hits give high values; at 50.0 µM unless noted
Procedure, shortened: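 Compounds were tested on a yeast strain with an engineered DNA damage repair alteration; the reported value is growth inhibition normalised to vehicle treatment.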

[2] = NCI Yeast Anticancer Drug Screen. Data for the mec2-1 strain (AID 157); conditions: S. cerevisiae mec2-1 strain, hits give high values; at 50.0 µM unless noted
Procedure, shortened: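 Compounds were applied to mec2-1 yeast cells. Their growth was then compared with that of vehicle-treated cultures to give growth inhibition.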

[3] = NCI Yeast Anticancer Drug Screen. Data for the sgs1 mgt1 strain (AID 161);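 further: 0% = growth of cultures given vehicle only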; conditions: S. cerevisiae sgs1 mgt1 strain, hits give high values; at 50.0 µM unless noted
Procedure, shortened: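 Percent growth inhibition was derived by comparing compound-exposed mutant yeast with vehicle-exposed cultures. The strain carries alterations in DNA damage repair.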

[4] = NCI Yeast Anticancer Drug Screen. Data for the cln2 rad14 strain (AID 165);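 further: 0% = growth equal to vehicle treated cultures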; conditions: S. cerevisiae cln2 rad14 strain, hits give high values; at 50.0 µM unless noted
Procedure, shortened: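 Strain: cln2 rad14 yeast, altered in cell cycle control and DNA damage repair. Read-out: growth inhibition vs vehicle.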

[5] = NCI Yeast Anticancer Drug Screen. Data for the bub3 strain (AID 167); conditions: S. cerevisiae bub3 mutant strain, hits give high values; at 50.0 µM unless noted
Procedure, shortened: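 Growth of a checkpoint-deficient yeast mutant is measured after compound exposure. Values represent inhibition relative to vehicle.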

[6] = NCI Yeast Anticancer Drug Screen. Data for the mlh1 rad18 strain (AID 175); conditions: S. cerevisiae mlh1 rad18 strain growth inhibition, hits give high values; at 50.0 µM unless noted
Procedure, shortened: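 A repair-deficient yeast strain is exposed to test compound, and growth is scored relative to vehicle-treated controls.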

Measured: growth inhibition

CC(=O)c1cc([N+](=O)[O-])ccc1OCC(=O)O
inactive: [1] 5.95% | [2] 4.85% | [3] 3.75% | [4] 1.85% | [5] 9.85% | [6] 9.6%

Cn1ccnc1C(O)(c1nccn1C)c1nccn1C
inactive: [1] -5.75% | [2] -2.55% | [3] 2.15% | [4] 19.1% | [5] -8.35% | [6] 16.2%

CO/N=C1/OC(=O)OCC1(c1ccccc1)c1ccccc1
inactive: [1] 5.45% | [2] -3.4% | [3] 2.7% | [4] 11.1% | [5] 6.3% | [6] -3.3%

CCC(=O)C(C)=O
inactive: [1] 16.9% | [2] 3.9% | [3] 13.1% | [4] -4% | [5] 0.15% | [6] 11.7%

CC(=O)Nc1cc([N+](=O)[O-])cc([N+](=O)[O-])c1O
inactive: [1] -7.5% | [2] -6.95% | [3] -1.6% | [4] -24.8% | [5] -10.8% | [6] 7.2%

CC/C(C)=N\NS(=O)(=O)c1ccc(NC(C)=O)cc1
inactive: [1] -5% | [2] -14.3% | [3] 18.1% | [4] 20.8% | [5] -33.5% | [6] -0.7%

c1ccc(CCCNc2nnnc3ccccc23)cc1
inactive: [1] -9.3% | [2] -36.1% | [3] -10.8% | [4] -19.2% | [5] -57.2% | [6] -4.4%

CN(C(=O)CCC1OCCO1)c1cc(N)ccc1OCc1ccccc1
inactive: [1] 15.3% | [2] -0.7% | [3] -7.2% | [4] 4.8% | [5] 19.9% | [6] -18.6%

O=C(O)c1nc(-c2ccccc2)ncc1-c1nnnn1-c1ccccc1
inactive: [1] -37.7% | [2] 3.75% | [3] -21.9% | [4] 4.7% | [5] -18.7% | [6] -7.1%

CC(=O)N1C(=O)c2cccc([N+](=O)[O-])c2C1=O
inactive: [1] -1.6% | [2] -11.9% | [3] -9.55% | [4] 7.15% | [5] -21.7% | [6] 11.4%

O=C(c1ccccc1)C(c1ccccc1)C(Cl)c1ccccc1 (stereo unspecified)
inactive: [1] 21.4% | [2] 30.8% | [3] 31.4% | [4] 3% | [5] -3.2% | [6] 19%

COc1ccc(SSc2ccc(OC)cc2C(=O)O)c(C(=O)O)c1
inactive: [1] -4% | [2] -19.1% | [3] -21.1% | [4] 1.4% | [5] -36.1% | [6] 1.8%

CCC[N+](C)(C)CCC#N
inactive: [1] -4.55% | [2] 10.9% | [3] 4.2% | [4] -14% | [5] 17.1% | [6] 5.25%

C1=CC(=CN2CCc3ccccc3C2)C=C1
inactive: [1] 2.55% | [2] -8.45% | [3] 3.05% | [4] -6.95% | [5] -9.2% | [6] 6.05%

ClC1c2cccc3cccc(c23)C1Cl (stereo unspecified)
inactive: [1] 6.95% | [2] 8.75% | [3] -0.6% | [4] 4.45% | [5] 7.5% | [6] 10.7%

Cn1cnc([N+](=O)[O-])c1Sc1ncc[nH]1
inactive: [1] 1.3% | [2] 3.1% | [3] -3.05% | [4] 16.4% | [5] 9.7% | [6] 2.8%

CON1C(=O)C(c2ccccc2)c2ccccc21 (stereo unspecified)
inactive: [1] 58% | [2] 22.6% | [3] 47.8% | [4] 3.1% | [5] 10.7% | [6] 6.65%

O=C(CCCCCCCC(=O)NO)NO
inactive: [1] -10.8% | [2] 6.6% | [3] 12.8% | [4] 3.65% | [5] 2.5% | [6] -9.4%

CCOc1ccc(/C=C(\C(=O)c2ccccc2)S(=O)(=O)c2ccc(OC)cc2)cc1OC
inactive: [1] 17.9% | [2] 45.5% | [3] 1.2% | [4] 5.8% | [5] 29.6% | [6] 57%

CC1/C(=N\O)CC2C3(C)CCC2(C(C)C(=O)O)C(=O)C13 (stereo unspecified)
inactive: [1] 4.75% | [2] 9.1% | [3] 2.2% | [4] 8.55% | [5] 8.9% | [6] 20.6%

NC(=O)c1c([N+](=O)[O-])ncn1C1OC(CO)C(O)C1O (stereo unspecified)
inactive: [1] 20.5% | [2] -7.75% | [3] -5.8% | [4] -12.2% | [5] 5.8% | [6] 14.1%
